Source: PubChem BioAssay
The list is not random: actives were taken first. Their share in the collection is about 0.57%.
12-hLO inh: inhibitors of human 12-lipoxygenase (ALOX12); purified 12-hLO, xylenol orange hydroperoxide absorbance; Potency, µM (doses to about 57.1 µM), usual class: inhibitors; 150,000 compounds, 0.12% hits; AID 1452; also: nearly all actives have a fitted effect of over 55% in size
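Hydroperoxide formation by human 12-lipoxygenase from 40 uM arachidonic acid was followed colorimetrically via ferric-xylenol orange complex, using the 573/405 nm absorbance ratio. Enzyme concentration was 150 nM, with 30 min reaction at room temperature.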
IMPase inh: cell-permeable inhibitors of inositol monophosphatase (IMPase) | CHO-M1 cells, IP1 accumulation, HTRF TR-FRET ratio | inhibition (IP1 accumulation), % at 46.1 µM | 120,000 tested, under 10 active; active = well fitted curve in the direction sought with a large enough effect in the signal ratio, not every such curve was filed as active; inconclusive = small, poorly fitted or top-dose-only effect, or a change in a side signal; inactive = no such curve, though single readings can be large or run the other way; the % refers to the signal ratio;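 also: cells stimulated with carbachol in lithium chloride buffer; higher means more IMPase inhibition seen as more IP1 and lower FRET ratio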
Target sequence (P97697 whole entry, looked up): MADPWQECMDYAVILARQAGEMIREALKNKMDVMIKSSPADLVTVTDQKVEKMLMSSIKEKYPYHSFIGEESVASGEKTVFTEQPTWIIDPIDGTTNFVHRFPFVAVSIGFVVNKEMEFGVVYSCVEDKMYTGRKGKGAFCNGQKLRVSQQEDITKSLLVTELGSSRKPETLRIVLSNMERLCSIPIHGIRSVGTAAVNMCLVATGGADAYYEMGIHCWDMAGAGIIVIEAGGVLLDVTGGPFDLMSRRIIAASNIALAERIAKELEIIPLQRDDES
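The IP-One HTRF competitive assay in carbachol-stimulated CHO-M1 cells quantifies cellular IP1. Compounds spanned up to 46 uM final, and activity is expressed as AC50 from concentration-response fits of the ratio and donor data.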
IMPase Li inh: membrane-permeable IMPase blocker, potentiated with lithium; 210,000 compounds, 0.35% hits; AID 1457; Potency, µM (top dose mostly 59.4 µM), hits mostly inhibitors; CHO-M1 cells, IP1 TR-FRET (IP-One), carbachol + lithium;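 also: IP1 builds up when IMPase is blocked and the TR-FRET signal falls; nearly all actives have a fitted effect of over 50% in size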
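Lithium-sensitised IP1 accumulation assay; M1-expressing CHO cells treated 30 min at 37C with compound. Competitive antibody detection by time-resolved FRET followed a 10 min room-temperature lysis step.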
ALOX15B inhib: blocks human 15-lipoxygenase 2 activity. Potency, µM (series often up to 57.1 µM), actives largely listed as inhibitors. purified 15hLO-2, xylenol orange hydroperoxide absorbance. 110,000 compounds, 0.56% hits. O15296; also: nearly all actives have a fitted effect of over 60% in size
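Enzyme 50 nM, AA 45 uM, 25 mM Hepes pH 7.5 + 0.01% Triton X-100; cpd preinc 15 min RT, rxn 90 min RT; stop/detect with 200 uM XO + 300 uM Fe(II) in 50 mM H2SO4, 30 min; A573/A405.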
Hits are given with their value; – = inactive; ? = inconclusive; · = no result shown; [ ] = remark or other dose. Unless noted, calls follow the shape of the dose curve; as a rule, active = well fitted curve in the direction sought with a large enough effect; inconclusive = small, poorly fitted or top-dose-only effect, or another doubt; inactive = no such curve, though single readings can be large; an effect the other way counts as inactive or inconclusive.

SMILES | 12-hLO inh | IMPase inh | IMPase Li inh | ALOX15B inhib
Fc1ccc(-n2c(-c3ccc4ccccc4n3)n[nH]c2=S)cc1Cl | · | · | 2.8µM | ·
COc1cc([C@@H]2c3cc4c(cc3C(OC3OC5COC(C)OC5C(O)C3O)C3COC(=O)[C@@H]32)OCO4)cc(OC)c1O (some centres not stated) | · | · | – | ·
Cc1ccc(C#N)c(SCC(=O)Nc2nccs2)n1 | · | · | 13µM | ·
O=C(CSc1ncnc2c1oc1ccccc12)c1cccs1 | – | ? | 13µM | –
Cc1cc(-c2nnc3sc(-c4ccc(Cl)cc4Cl)nn23)n[nH]1 | – | – | 10µM | –
CCOC(=O)C1=C(Cc2ccc(C)cc2)C(=O)c2ccccc2C1=O | ? | – | – | 10µM
CCOC(=O)c1cc(C(=O)OCC)c2cc(Br)ccc2n1 | – | ? | 10µM | –
Oc1cccc(/C=N/c2c(-c3ccco3)nc3ccccn23)c1 | – | – | 13µM | ?
CCNc1ncc2nc(-c3cc(F)cc(F)c3)c(=O)n(C[C@H]3CCCO3)c2n1 | · | · | – | –
O=C(c1cccc(F)c1)N1CCC2(CC1)CCN(c1ccncc1)CC2 | – | · | – | –
Cc1ccc(S(=O)(=O)Nc2nc(C)c(NC(=O)Nc3ccc(Cl)cc3Cl)s2)cc1 | 7.08µM | – | – | ?
C=C(CC1([C@@H](NP(=O)(c2ccccc2)c2ccccc2)[C@H]2C[C@@H]2CCN(C(=O)OCC)S(=O)(=O)c2ccc(C)cc2)CC1)c1ccccc1 | – | · | – | –
C#CCCOC(=O)N1C2=NC(C(=O)OC)=C(C(=O)OC)[C@@H]3N(CC#CC)c4ccccc4[C@]23C[C@H]1C(=O)OC | –[11.4 µM] | · | – | ·
COc1cc(C(=O)O)ccc1O | – | · | – | ·
COc1cc2c(cc1OC)-c1n[nH]c(=S)n1C(C)(C)C2 | · | · | – | ·
CC(=O)N1CCN(c2ccccc2NC(=O)c2ccc(-c3cccc([N+](=O)[O-])c3)o2)CC1 | · | · | – | ·
CCc1cc2c3c(c(=O)oc2cc1OC)CCCC3 | – | – | – | –
O=C(c1cnccn1)N1CCC2(CCCN(c3ccccc3)C2)CC1 | – | · | – | –
COc1ccc(OC)c(C2C(C(=O)c3cc4ccccc4o3)=C(O)C(=O)N2c2cc(C)on2)c1 (configuration not stated) | – | ? | 11µM | –
CCc1ccc2[nH]c(=O)c(CN(Cc3ccco3)S(=O)(=O)c3ccc4c(c3)OCCO4)cc2c1 | – | – | 11µM | –
COc1ccc(-c2nnc(NC(=O)C(C)C)s2)c(OC)c1 | – | ? | 13µM | –
O=c1[nH]ncc2c3ccccc3n(Cc3ccccc3F)c12 | – | – | 10µM | –
CCOc1ccccc1NC(=S)Nc1ccccc1F | – | –[1.84 µM] | – | –[11.4 µM]
O=C(O)[C@H](Cc1cc(I)c(O)c(I)c1)C1CCCCC1 | –[11.4 µM] | · | – | –[11.4 µM]
O=C(CSc1nc(-c2ccccc2)nc2ccccc12)Nc1nccs1 | – | ? | 25µM | –
SMILES | 12-hLO inh | IMPase inh | IMPase Li inh | ALOX15B inhib
CC(C)(C)c1cc(/C=C(\C#N)C(N)=S)cc(C(C)(C)C)c1O | – | – | – | 13µM
CCOc1cccc(-c2nnc(SCC(=O)Nc3ccc(OC)c(OC)c3)n2N)c1 | – | – | – | –
CC(C)[C@H](Nc1ncnc2nc[nH]c12)C(=O)O | –[11.4 µM] | · | – | –[11.4 µM]
c1ccc(CN2COc3c(ccc4c5c(ccc34)CN(Cc3ccccc3)CO5)C2)cc1 | –[11.4 µM] | · | – | –[11.4 µM]
COc1ccccc1C1C(C(=O)c2cc3ccccc3o2)=C(O)C(=O)N1CCN1CCOCC1 (configuration not stated) | – | – | 32µM | –
Fc1ccc(CSc2nc3ncc(Br)cc3[nH]2)cc1 | – | – | 14µM | –
CC(=O)c1sc(NC(=O)CCOc2ccccc2)nc1C | · | · | – | ·
Cc1ccc(-c2cc(-c3ccc(F)cc3)c(C#N)c(N)n2)o1 | ? | · | – | ·
Cc1ccc(-c2cc(-c3ccc(Cl)cc3)c(C#N)c(N)n2)o1 | 11µM | – | – | 6.3µM
Cn1cccc1C(=O)N1CCC[C@@]2(CCN(c3ccncc3)C2)C1 | – | · | – | –
O=C(CSc1ccccc1)Nc1nccs1 | · | · | – | ·
COc1ccc(/C=N/NC(=O)c2cc(-c3ccc(Cl)cc3)n[nH]2)cc1OC | – | · | · | ·
Cc1ccc(-c2nnc(SCC(=O)N3CCN(c4ccccc4)CC3)o2)cc1 | – | – | 11µM | –
CCCCn1c(NC(=O)c2ccc(Br)o2)c(S(=O)(=O)c2ccccc2)c2nc3ccccc3nc21 | – | ? | 10µM | ?
CCN(CC)C(=O)CSc1nc2ncc(Br)cc2[nH]1 | – | – | · | –
COc1ccc(-c2nc3c(c4c2C[C@H](c2ccccc2)OC4)CN(S(=O)(=O)c2ccc(C#N)cc2)CC3)c(C)c1 | –[11.4 µM] | · | – | ·
COc1cc2c(C=O)c3c4c(cc(OC)c(OC)c4c2cc1OC)CCN3C | ? | – | – | 32µM
O=C(CCCCCn1c(=S)[nH]c2ccc(N3CCOCC3)cc2c1=O)NCc1ccc(Cl)cc1 | · | · | 11µM | ·
COC(=O)c1cn(NC(=O)C2COc3ccccc3O2)c(=O)c2ccccc12 (configuration not stated) | – | – | 11µM | –
C[C@H]1[C@H](C)CC[C@]2(C(=O)O)CC[C@]3(C)C(=CC[C@H]4[C@]3(C)C[C@@H](O)C3[C@](C)(CO)[C@H](O)[C@@H](O)C[C@]34C)[C@H]12 (some centres not stated) | · | · | – | ·
O=c1cc(-c2cccc(O)c2O)oc2ccccc12 | ? | – | – | 15.8µM
Fc1ccccc1NC(=S)NCCc1ccccc1 | – | – | – | –
O=C(CCn1c(=O)[nH]c2ccsc2c1=O)Nc1ccc(F)c(F)c1 | – | – | 10µM | –
CC12CC3CC(C)(C1)CC(C(=O)NC(=S)N1CCCCC1)(C3)C2 | 16µM | – | – | ?
Oc1cc(O)cc(/C=C\c2ccc(O)c(O)c2)c1 | ? | – | · | 3.2µM
SMILES | 12-hLO inh | IMPase inh | IMPase Li inh | ALOX15B inhib
NC(=O)CSc1ncnc2c1oc1ccccc12 | – | ? | 13µM | –
Cc1ccc(OCC(=O)NC(=S)Nc2ccc3c4c(cccc24)CC3)cc1 | – | · | 11µM | ·
Cc1cc(-c2ccc(N=Nc3ccc4c(S(=O)(=O)O)cc(S(=O)(=O)O)c(N)c4c3O)c(C)c2)ccc1N=Nc1ccc2c(S(=O)(=O)O)cc(S(=O)(=O)O)c(N)c2c1O | – | ? | – | 20µM
O=C1C=CC2=C3c4cc(O)c(O)cc4C[C@]3(O)COC2=C1 | – | · | – | –
COc1cc(C2NC(=S)NC(c3ccccc3)=C2C(C)=O)cc(Br)c1OCC(N)=O (configuration not stated) | · | · | – | ·
COc1cc2c(cc1NC(=O)CN1CCN(S(=O)(=O)c3ccccc3F)CC1)oc1ccccc12 | – | – | 5.6µM | –
O=C(OCn1ncc(Br)c(Br)c1=O)c1ccc(F)cc1 | – | ? | 7.1µM | –
O=C(COC(=O)c1cccc2ccccc12)Nc1ncc(C(F)(F)F)cc1Cl | – | – | ? | –
Cc1ccccc1N1C(=O)CC(Sc2nnc(-c3ccccc3)o2)C1=O (configuration not stated) | – | ? | 10µM | –
O=C(CSc1nnnn1-c1ccccc1)Nc1nsc(-c2ccc(Cl)cc2)n1 | – | – | ? | –[2.29 µM]
CCN(CC)C(=O)c1sc(NC(=O)c2nc3ncccn3n2)c(C(=O)OC)c1C | · | – | · | ·
S=C(NCCc1ccc(Cl)cc1)Nc1ccc(Cl)cc1Cl | 11µM | – | – | ·
Oc1ccccc1-c1csc(-c2ccccc2)n1 | · | · | – | ·
C=C1C(=O)C=C2CN(C(=O)c3ccccc3)[C@@](Cc3ccc(OC)cc3)(C(=O)OC)[C@@H]12 | – | · | – | –
COc1cc(NC(=O)c2cc(-c3ccco3)on2)c(OC)cc1Cl | – | – | 11µM | –
COC(=O)C[C@H]1c2ccccc2[C@H]2C(=C[C@@H](C)[C@H]3C(=O)N(O)C(=O)[C@H]32)N1C(=O)OC | –[11.4 µM] | · | – | ·
